eIF4H FP inh – inhibitors of RNA binding by human eIF4H; Q15056; AID 2012; inhibition, % at 35 µM; actives 0.94% (n = 290,000); eIF4H fluorescence polarization binding assay;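 note: calls also rest on retests at 20 µM and on dose response follow-up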
eIF4E-4G inh – eIF4E/eIF4G interaction inhibition in translation initiation. P63073+Q04637. TR-FRET eIF4E-eIF4GI(517-606) binding, 2 h. inhibition, % at 21.7 µM. actives 0.37% (n = 220,000). AID 782;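 active = inhibition above about 30%, limit read from the data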
PABP polyA inh – PABP-poly(A) binding inhibition. P11940. PABP-poly(A) RNA binding, fluorescence polarization. calls only at 35 µM. actives 1% (n = 290,000). AID 2014;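 note: calls also rest on retests at 20 µM and on dose response follow-up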
14-3-3 Bad inh – disrupts binding of bovine 14-3-3 zeta to phospho-Bad peptide. TR-FRET 14-3-3zeta/Dy647-pBad peptide displacement, 1 h. actives 0.71% (n = 220,000). inhibition, % at 21.7 µM;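 active = inhibition above about 70%, limit read from the data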
Target sequence (P63103 whole entry, looked up): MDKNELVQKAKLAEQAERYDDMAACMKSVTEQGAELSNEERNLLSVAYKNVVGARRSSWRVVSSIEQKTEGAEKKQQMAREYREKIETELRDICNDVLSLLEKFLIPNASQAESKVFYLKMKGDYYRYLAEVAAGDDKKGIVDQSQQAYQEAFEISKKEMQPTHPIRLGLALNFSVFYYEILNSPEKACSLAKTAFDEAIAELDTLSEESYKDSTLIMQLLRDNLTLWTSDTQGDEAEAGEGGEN
PABP1 MLLE inh – inhibitors of microRNA-mediated deadenylation, human PABP1 MLLE binding. AID 588489. actives 0.36% (n = 360,000). inhibition, % at 20 µM. GST-MLLE / FITC-PAM2 fluorescence polarization. P11940; in the data active = inhibition above about 35%, passing the limit was not always enough
A number is an active result; [ ] = remark or other dose. A selection: hits, their analogues and other compounds. The true share with any hit is near 1.9%. Unless noted, the rule behind the calls is not given here.

`O=C(O)C1=C(C(=O)O)C2C=CC1C2` gave PABP1 MLLE inh inactive.
For CC1(C)CC(=O)c2ccc(OCc3ccc([N+](=O)[O-])cc3)cc2O1 the results were eIF4H FP inh inactive, eIF4E-4G inh 34, PABP polyA inh inactive, 14-3-3 Bad inh inactive and PABP1 MLLE inh inactive.
N#Cc1ccc(C(c2nnnn2Cc2ccccc2)N2CCCC2)cc1 (centres undefined) was read as eIF4H FP inh inactive, eIF4E-4G inh inactive, PABP polyA inh inactive, 14-3-3 Bad inh 70 and PABP1 MLLE inh inactive.
For CC1(C)CCN(Cc2ccccc2)C1CC#N (centres undefined) the results were eIF4H FP inh inactive, eIF4E-4G inh inactive, PABP polyA inh inactive, 14-3-3 Bad inh 71 and PABP1 MLLE inh inactive.
`CCCN(CC(=O)Nc1ccccc1OC)C(=O)c1ccc(COc2ccccc2)o1` gave PABP1 MLLE inh inactive.
For COc1cc2cc(C(c3nnnn3C3CCCC3)N(C)C3CCCCC3)c(=O)[nH]c2cc1OC (centres undefined) the results were eIF4H FP inh inactive, eIF4E-4G inh 30.5, PABP polyA inh inactive, 14-3-3 Bad inh inactive and PABP1 MLLE inh inactive.
Screening CC1CCCN(Cc2c(O)ccc3c2O/C(=C\c2ccco2)C3=O)C1 (centres undefined) returned eIF4H FP inh 85, eIF4E-4G inh inactive, PABP polyA inh active, 14-3-3 Bad inh inactive and PABP1 MLLE inh inactive.
COc1ccc(Cc2noc(CN3CCN(Cc4csc(C)n4)CC3)n2)cc1OC was read as eIF4H FP inh inactive, eIF4E-4G inh inactive, PABP polyA inh inactive, 14-3-3 Bad inh inactive and PABP1 MLLE inh inactive.
For S=c1[nH]nc(-c2ccccc2Cl)n1/N=C/C=C/c1ccco1 the results were eIF4H FP inh 92, eIF4E-4G inh inactive, PABP polyA inh active, 14-3-3 Bad inh inactive and PABP1 MLLE inh inactive.
Screening N=C1S/C(=C\c2ccco2)C(=O)N1c1nccs1 returned eIF4H FP inh 95, eIF4E-4G inh inactive, PABP polyA inh active, 14-3-3 Bad inh inactive and PABP1 MLLE inh inactive.
CCOc1ccc(C(Nc2ccc(C)cc2)P2(=O)OCC(C)(C)CO2)cc1 (centres undefined) was read as eIF4H FP inh 98, eIF4E-4G inh inactive, PABP polyA inh active, 14-3-3 Bad inh inactive and PABP1 MLLE inh inactive.
For Oc1ccc(C[C@H]2CNC(=S)N2CC2CCCN2C[C@H](Cc2ccc(O)cc2)N2C[C@H](Cc3ccccc3)N(CC3CCCCCC3)C2=S)cc1 (some centres undefined) the results were PABP1 MLLE inh inactive.
`CCc1cc(C(=O)N=Nc2c(O)[nH]c3c(Br)cc(Br)cc23)c2ccccc2n1` gave eIF4H FP inh inactive, eIF4E-4G inh inactive, PABP polyA inh inactive, 14-3-3 Bad inh inactive and PABP1 MLLE inh inactive.
Screening O=C(O)c1ccccc1NCc1cccnc1 returned PABP1 MLLE inh inactive.
O=C(COc1ccccc1)NCc1ccco1 was read as PABP1 MLLE inh inactive.
COC(=O)C1=COC(OC2OC(CO)C(O)C(O)C2O)C2C1C=CC2(O)CO (centres undefined) was read as eIF4H FP inh 89, eIF4E-4G inh inactive, PABP polyA inh active, 14-3-3 Bad inh inactive and PABP1 MLLE inh inactive.
`N#CC1=C(N)C(C#N)(C#N)C(c2ccncc2)C2CN(C(=O)OCc3ccccc3)CC=C12` (centres undefined) gave eIF4H FP inh 75, eIF4E-4G inh inactive, PABP polyA inh active, 14-3-3 Bad inh inactive and PABP1 MLLE inh inactive.
`Cc1ccc2c3c(cccc13)-c1ccccc1C2=O` gave eIF4H FP inh 90, eIF4E-4G inh inactive, PABP polyA inh active, 14-3-3 Bad inh inactive and PABP1 MLLE inh 48.
For COc1ccc(/C=C2\SC(=S)N(CCCC(=O)Nc3ccccc3C(=O)O)C2=O)cc1OC the results were eIF4H FP inh inactive, PABP polyA inh active and PABP1 MLLE inh inactive.
Cc1ccc(SC2CC(=O)N(c3ccc4c(c3)OCCO4)C2=O)cc1 (centres undefined) was read as eIF4H FP inh inactive, eIF4E-4G inh inactive, PABP polyA inh inactive, 14-3-3 Bad inh inactive and PABP1 MLLE inh 42.5.
Screening C[C@H](CO)N1C[C@H](C)[C@@H](CN(C)S(=O)(=O)c2cn(C)cn2)Oc2cc(Br)ccc2S1(=O)=O returned PABP1 MLLE inh inactive.
Nc1cc(OC(=O)c2ccc(F)cc2)nn1S(=O)(=O)c1ccccc1 was read as eIF4H FP inh inactive, PABP polyA inh inactive and PABP1 MLLE inh inactive.
CCn1cc(CN2CCC(n3nccc3NC(=O)CCc3ccccc3)CC2)cn1 was read as eIF4H FP inh inactive, PABP polyA inh inactive and PABP1 MLLE inh inactive.
`COc1ccc(N2CCN(C(=O)c3cccc(N4C(=O)C5C6C=CC(C6)C5C4=O)c3)CC2)cc1` (centres undefined) gave eIF4H FP inh inactive, PABP polyA inh inactive and PABP1 MLLE inh inactive.
For Nc1ccc2c3c(cccc13)-c1ccccc1-2 the results were PABP1 MLLE inh inactive.
For CCOC(=O)C(CC)Sc1nc2c(c(=O)[nH]c(=O)n2C)n1CCc1ccccc1 (centres undefined) the results were eIF4H FP inh inactive, eIF4E-4G inh inactive, PABP polyA inh inactive, 14-3-3 Bad inh inactive and PABP1 MLLE inh 39.9.
Screening Cc1ccc(-c2nnc(N3CCCCC3)c3ccccc23)cc1 returned eIF4H FP inh inactive, eIF4E-4G inh inactive, PABP polyA inh inactive, 14-3-3 Bad inh inactive and PABP1 MLLE inh inactive.
Screening Cn1ccsc1=NC(=O)c1ccc(S(C)(=O)=O)cc1 returned eIF4H FP inh inactive, PABP polyA inh inactive and PABP1 MLLE inh inactive.
`CCNC(=O)COc1ccc(/C=C2\COc3ccccc3C2=O)cc1OC` gave eIF4H FP inh inactive, PABP polyA inh inactive and PABP1 MLLE inh inactive.
CC1=CC(=O)C(Sc2ccc(C)cc2)=CC1=O was read as PABP1 MLLE inh 35.
Cc1ccc(N(C(=O)c2ccc3c(c2)OCO3)C2C=CS(=O)(=O)C2)cc1C (centres undefined) was read as eIF4H FP inh inactive, PABP polyA inh inactive and PABP1 MLLE inh inactive.
`NS(=O)(=O)c1ccc(N2C(=O)CCCC2=O)cc1` gave PABP1 MLLE inh inactive.
For CCCC(c1nnnn1Cc1ccccc1)N1CCN(c2ccccc2OC)CC1 (centres undefined) the results were eIF4H FP inh inactive, eIF4E-4G inh inactive, PABP polyA inh inactive, 14-3-3 Bad inh 84 and PABP1 MLLE inh inactive.
For COc1cc2ccccc2cc1C(=O)NC(=S)Nc1ccc(C(=O)O)cc1 the results were eIF4H FP inh inactive, PABP polyA inh inactive and PABP1 MLLE inh inactive.
`Cc1cc(C)n(CC2CC(=O)N(c3ccc(C)c(Cl)c3)C2=O)n1` (centres undefined) gave eIF4H FP inh inconclusive, eIF4E-4G inh inactive, PABP polyA inh active, 14-3-3 Bad inh inactive and PABP1 MLLE inh inactive.
`Cc1cc(O)ccc1Nc1nc2ccccc2nc1Nc1ccc(O)cc1C` gave eIF4H FP inh 24, eIF4E-4G inh inactive, PABP polyA inh active, 14-3-3 Bad inh inactive and PABP1 MLLE inh inactive.
For CSc1nc(Cl)c(C#N)c(-c2ccc(C)cc2)n1 the results were eIF4H FP inh inactive, eIF4E-4G inh inactive, PABP polyA inh inactive, 14-3-3 Bad inh 77 and PABP1 MLLE inh inactive.
CC1CCN(CC(=O)Nc2ccccc2-c2ccccc2)CC1 was read as eIF4H FP inh inactive, eIF4E-4G inh inactive, PABP polyA inh inactive, 14-3-3 Bad inh inactive and PABP1 MLLE inh inactive.
